Values joined by “and” are separate entries in the source; they are usually repeats but may differ in a detail not shown here. Identical values can stand only once. Results filed as inconclusive are left out. Active and inactive are the calls of the source. Calls follow the shape of the dose curve; as a rule, active = well fitted cell-killing curve with a large enough effect; inconclusive = small, poorly fitted or top-dose-only effect, or effect the other way; inactive = no such curve, though single readings can be large or run the other way.
Experiment: Viability qHTS for spleen associated tyrosine kinase inhibitor (SYKi) drug resistant MV4-11 cells (AID 1963824); also: nearly all actives have a fitted effect of over 35% in size
Conditions: SYKi-resistant MV4-11 viability, CellTiter-Glo, 72 h; series mostly up to 45 µM; viability, % of control: at the top concentration
Procedure, shortened: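 SYK inhibitor-resistant MV4-11 AML cells, 500 per well, added to predispensed compounds and incubated 72 hr at 37 C, 5% CO2. Viability measured by CellTiter-Glo luminescence after 10 min at room temperature.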
Potency is read from the fitted curve at half-maximal effect.

SMILES	viability, % of control	Potency
O=C(O)c1ccc(=O)[nH]c1	109% (inactive)	
O=C1CC[C@@]2(O)[C@H]3Cc4ccc(O)c5c4[C@@]2(CCN3CC2CC2)[C@H]1O5		inactive
ClCCN1CCCC1	94% (inactive)	
CCNc1nc(Cl)nc(NCC)n1	102% (inactive)	
CN[C@@H](C)[C@H](O)c1ccccc1	98.9% (inactive)	
COC(=O)C1=CCCN(C)C1	96.6% (inactive)	
CC1NCCOC1c1ccccc1 (stereo not drawn)	113% (inactive)	
CCC(C(N)=O)N1CCCC1=O (stereo not drawn)	104% (inactive)	
COP(=S)(OC)Oc1cc(Cl)c(Cl)cc1Cl	85.4% (inactive)	
NP(N)(=O)NC(=O)c1ccc(F)cc1	81.1% (inactive)	
CC(C)(N)Cc1ccc(Cl)cc1	71.1% (inactive)	
NCc1cccnc1	84% (inactive)	
C1CN2CCC1CC2	97.8% (inactive)	
CCC(C)C(C)(COC(N)=O)COC(N)=O (stereo not drawn)	84.8% (inactive)	
N[C@@H]1C[C@H]1c1ccccc1		11.9 µM (active) and 3.72 µM (active)
Cc1ccc(Cl)c(O)c1	83.6% (inactive)	
NC(=O)OCCCc1ccccc1	89.6% (inactive)	
CC[N+]1(CCOC(=O)C(O)(c2ccccc2)c2ccccc2)CCCCC1	79.1% (inactive)	
O=C(O)COc1ccccc1	82.5% (inactive)	
NCC(CC(=O)O)c1ccc(Cl)cc1 (stereo not drawn)	103% [at 0.588 µM] (inactive)	
O=C(CCCCl)c1ccc(F)cc1	79.1% (inactive)	
Oc1cccc2cccnc12	78.2% (inactive)	
O=c1[nH]oc2c1CCNC2	78.1% (inactive)	

From PubChem BioAssay (NCATS)
